Test results from PubChem BioAssay (EPA / NIEHS).
Records with an inconclusive call do not appear. Calls of active or inactive are those of the source. How the source made its calls, unless noted: active means hit-call score of the fitted dose curve at least 0.9, where 1 is the maximum; inactive means score below 0.9.

What was measured:
[1] = target: Estrogen-related receptor gamma (Homo sapiens) (UniProt P62508); experiment: ATG_ERRg_TRANS: Attagene TRANS-FACTORIAL HepG2 Assay for human Estrogen-Related Receptor gamma (ERRg) (AID 2282977; active means hit-call score of the fitted dose curve at least 0.9, where 1 is the maximum;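 further: hits increase reporter signal over DMSO so potencies reflect activators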); conditions: HepG2 Attagene TRANS reporter, ERRg transactivation
Estrogen-related receptor gamma (Homo sapiens), sequence (P62508 whole entry, looked up, the tested form may be a part): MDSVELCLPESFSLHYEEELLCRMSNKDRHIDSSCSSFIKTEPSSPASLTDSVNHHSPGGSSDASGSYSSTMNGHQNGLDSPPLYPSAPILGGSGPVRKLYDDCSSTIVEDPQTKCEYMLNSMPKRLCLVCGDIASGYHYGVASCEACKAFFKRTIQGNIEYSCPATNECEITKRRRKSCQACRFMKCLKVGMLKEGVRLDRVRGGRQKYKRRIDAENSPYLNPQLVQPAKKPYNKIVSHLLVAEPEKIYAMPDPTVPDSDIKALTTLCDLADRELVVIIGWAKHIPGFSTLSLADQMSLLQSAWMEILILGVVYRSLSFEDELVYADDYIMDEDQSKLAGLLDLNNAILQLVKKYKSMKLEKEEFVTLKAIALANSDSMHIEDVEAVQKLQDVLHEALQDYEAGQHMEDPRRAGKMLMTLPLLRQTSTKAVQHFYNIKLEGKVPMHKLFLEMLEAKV
Outline: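 Transfect HepG2 with multiple GAL4-UAS reporter transcription units; dose chemicals 24 h; isolate RNA, reverse-transcribe with oligo(dT), PCR-amplify, label with 6-FAM, digest with HpaI; size fragments by capillary electrophoresis. DMSO serves as negative control.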

[2] = target: Glucocorticoid receptor (Homo sapiens) (UniProt P04150); experiment: ATG_GR_TRANS: Attagene TRANS-FACTORIAL HepG2 Assay for human Glucocorticoid Receptor (GR) (AID 2282978; active means hit-call score of the fitted dose curve at least 0.9, where 1 is the maximum;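 further: activators score as hits since higher reporter transcript over DMSO is fitted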); conditions: HepG2 Attagene TRANS GR reporter, mRNA transcription
Glucocorticoid receptor (Homo sapiens), sequence (P04150 whole entry, looked up): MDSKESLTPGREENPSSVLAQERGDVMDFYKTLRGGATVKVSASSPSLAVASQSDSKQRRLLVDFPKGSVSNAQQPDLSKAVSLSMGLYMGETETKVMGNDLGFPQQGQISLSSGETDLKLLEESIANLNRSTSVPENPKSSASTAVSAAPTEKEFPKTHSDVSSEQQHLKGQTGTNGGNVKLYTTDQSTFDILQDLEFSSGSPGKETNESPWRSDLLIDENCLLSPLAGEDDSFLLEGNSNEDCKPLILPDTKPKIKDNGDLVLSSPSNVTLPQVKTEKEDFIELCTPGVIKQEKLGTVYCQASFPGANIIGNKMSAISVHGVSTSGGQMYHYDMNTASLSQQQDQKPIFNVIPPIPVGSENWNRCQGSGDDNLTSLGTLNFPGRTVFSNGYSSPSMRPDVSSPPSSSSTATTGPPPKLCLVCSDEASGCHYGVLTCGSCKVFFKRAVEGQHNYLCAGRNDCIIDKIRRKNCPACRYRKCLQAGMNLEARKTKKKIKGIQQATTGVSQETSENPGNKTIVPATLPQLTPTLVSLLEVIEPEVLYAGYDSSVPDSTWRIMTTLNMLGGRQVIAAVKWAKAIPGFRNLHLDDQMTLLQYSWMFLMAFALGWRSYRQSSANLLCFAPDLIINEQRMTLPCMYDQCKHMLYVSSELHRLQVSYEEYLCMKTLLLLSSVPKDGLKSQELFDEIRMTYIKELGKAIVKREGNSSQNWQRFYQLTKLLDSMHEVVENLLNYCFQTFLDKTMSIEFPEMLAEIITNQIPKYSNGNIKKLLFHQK
Outline: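 After 24 h incubation with test chemical, transfected HepG2 cells were lysed for RNA; reporter cDNA was amplified, FAM-labelled, HpaI-digested and sized on a capillary analyser. Signal gain relative to DMSO was scored.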

[3] = ATG_M_06_TRANS: Attagene TRANS-FACTORIAL HepG2 Assay for M06 Transcription Factor (Internal Marker) (AID 2282983; active means hit-call score of the fitted dose curve at least 0.9, where 1 is the maximum); conditions: HepG2 Attagene TRANS M06 internal marker reporter
Outline: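 After a 24 h chemical treatment of transfected HepG2, RNA underwent DNase I treatment, reverse transcription and reporter-specific PCR; labelled, HpaI-digested products were sized by capillary electrophoresis. Signal increase relative to DMSO defined activity.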

[4] = ATG_M_32_TRANS: Attagene TRANS-FACTORIAL HepG2 Assay for M32 Transcription Factor (Internal Marker) (AID 2282984; active means hit-call score of the fitted dose curve at least 0.9, where 1 is the maximum;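 further: transcript level of a background control reporter unit measured by RT-PCR and capillary electrophoresis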); conditions: HepG2 Attagene TRANS M32 internal marker reporter
Outline: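 Measures reporter mRNA induction in human HepG2 liver cells after 24 h chemical treatment. Transcripts from transiently transfected GAL4-UAS reporter units are amplified, fluorescently labelled and sized by capillary electrophoresis; gain of signal relative to DMSO.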

[5] = target: Nuclear receptor subfamily 4 group A member 2 (Homo sapiens) (UniProt P43354); experiment: ATG_NURR1_TRANS: Attagene TRANS-FACTORIAL HepG2 Assay for human Nuclear Receptor Related Protein 1 (NURR1) (AID 2282985; active means hit-call score of the fitted dose curve at least 0.9, where 1 is the maximum); conditions: HepG2 Attagene TRANS reporter, mRNA readout
Nuclear receptor subfamily 4 group A member 2 (Homo sapiens), sequence (P43354 whole entry, looked up, the tested form may be a part): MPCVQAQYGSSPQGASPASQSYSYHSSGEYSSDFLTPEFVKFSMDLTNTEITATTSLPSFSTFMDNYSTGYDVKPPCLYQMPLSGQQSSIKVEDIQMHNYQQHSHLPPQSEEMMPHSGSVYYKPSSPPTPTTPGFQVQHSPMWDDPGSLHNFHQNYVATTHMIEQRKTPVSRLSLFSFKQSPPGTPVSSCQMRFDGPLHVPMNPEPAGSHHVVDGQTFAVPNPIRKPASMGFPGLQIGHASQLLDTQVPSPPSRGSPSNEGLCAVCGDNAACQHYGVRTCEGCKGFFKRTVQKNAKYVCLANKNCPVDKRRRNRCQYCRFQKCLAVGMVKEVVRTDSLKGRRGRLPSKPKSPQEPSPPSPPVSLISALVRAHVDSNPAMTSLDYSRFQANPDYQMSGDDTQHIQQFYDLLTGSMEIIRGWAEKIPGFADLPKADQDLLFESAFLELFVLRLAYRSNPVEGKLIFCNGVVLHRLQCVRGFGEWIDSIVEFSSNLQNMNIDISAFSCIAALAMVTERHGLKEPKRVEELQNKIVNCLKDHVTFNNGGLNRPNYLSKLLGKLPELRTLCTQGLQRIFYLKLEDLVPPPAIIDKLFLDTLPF
Outline: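 Transient transfection of HepG2, human liver cells, with multiple GAL4-UAS reporter transcription units. Cells dosed 24 h, RNA isolated, reverse-transcribed, PCR-amplified, FAM-labelled, HpaI-digested, sized by capillary electrophoresis. DMSO served as negative control.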

[6] = target: Transcriptional activator Myb (Homo sapiens) (UniProt P10242); experiment: ATG_Myb_CIS: Attagene CIS-FACTORIAL HepG2 Assay for human Myeloblastosis (Myb) Proto-Oncogene Transcription Factor (AID 2282986); conditions: HepG2 Attagene CIS-FACTORIAL Myb reporter transcription; actives raise or lower the signal
Transcriptional activator Myb (Homo sapiens), sequence (P10242 whole entry, looked up): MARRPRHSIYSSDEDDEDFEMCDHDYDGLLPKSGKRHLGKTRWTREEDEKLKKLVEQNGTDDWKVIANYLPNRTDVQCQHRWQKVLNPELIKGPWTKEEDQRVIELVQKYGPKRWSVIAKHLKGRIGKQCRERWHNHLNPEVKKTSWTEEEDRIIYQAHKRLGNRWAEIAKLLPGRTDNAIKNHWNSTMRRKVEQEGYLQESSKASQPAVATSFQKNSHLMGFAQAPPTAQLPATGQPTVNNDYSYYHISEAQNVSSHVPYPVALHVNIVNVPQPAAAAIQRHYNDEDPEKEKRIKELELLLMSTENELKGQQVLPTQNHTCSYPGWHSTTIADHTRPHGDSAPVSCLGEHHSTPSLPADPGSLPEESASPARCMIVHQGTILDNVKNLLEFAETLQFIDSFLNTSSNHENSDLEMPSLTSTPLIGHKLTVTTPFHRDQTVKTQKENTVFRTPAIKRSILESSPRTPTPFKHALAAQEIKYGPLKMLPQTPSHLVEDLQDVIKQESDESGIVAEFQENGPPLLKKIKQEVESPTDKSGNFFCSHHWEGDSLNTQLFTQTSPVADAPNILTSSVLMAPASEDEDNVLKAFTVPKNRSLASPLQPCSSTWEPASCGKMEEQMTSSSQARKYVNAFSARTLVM
Outline: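 After 24 h of compound dosing, total RNA from transfected HepG2 cells is reverse-transcribed and the reporter sequences amplified, labeled and separated by capillary electrophoresis. Values come from bidirectional fitting against DMSO.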

[7] = target: Nuclear respiratory factor 1 (Homo sapiens) (UniProt Q16656); experiment: ATG_NRF1_CIS: Attagene CIS-FACTORIAL HepG2 Assay for human Nuclear Respiratory Factor 1 (NRF1) Orphan Gene (AID 2282987); conditions: HepG2 NRF1 cis-element reporter, Attagene multiplex; actives raise or lower the signal
Outline: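 Measured: fluorescent reporter-specific RT-PCR products from transfected HepG2 cells, separated by capillary electrophoresis. Exposure lasted 24 h. Analysis used bidirectional curve fitting with DMSO as negative control.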

[8] = target: Myc proto-oncogene protein (Homo sapiens) (UniProt P01106); experiment: ATG_Myc_CIS: Attagene CIS-FACTORIAL HepG2 Assay for human Myelocytomatosis (Myc) Proto-Oncogene Transcription Factor (AID 2282990); conditions: HepG2, Attagene cis-reporter transcription factor activity; actives raise or lower the signal
Myc proto-oncogene protein (Homo sapiens), sequence (P01106 whole entry, looked up): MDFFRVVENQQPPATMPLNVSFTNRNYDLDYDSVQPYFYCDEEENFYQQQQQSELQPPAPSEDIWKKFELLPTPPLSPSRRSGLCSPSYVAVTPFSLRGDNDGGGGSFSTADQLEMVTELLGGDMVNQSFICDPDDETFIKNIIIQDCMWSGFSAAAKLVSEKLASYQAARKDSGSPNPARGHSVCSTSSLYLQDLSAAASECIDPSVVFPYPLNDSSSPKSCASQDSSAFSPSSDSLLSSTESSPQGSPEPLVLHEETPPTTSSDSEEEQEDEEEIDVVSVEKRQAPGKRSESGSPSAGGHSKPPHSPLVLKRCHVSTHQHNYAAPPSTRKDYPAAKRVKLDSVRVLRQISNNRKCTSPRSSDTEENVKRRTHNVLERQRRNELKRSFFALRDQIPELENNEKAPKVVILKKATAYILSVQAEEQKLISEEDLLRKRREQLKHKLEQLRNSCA
Outline: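 HepG2, transient MRTU transfection (cis promoters, endogenous TFs); 24 h dosing; TriZol RNA → oligo(dT) RT → PCR → 6-FAM primer extension → HpaI cut → CE. Bidirectional fit vs DMSO.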

[9] = ATG_NF_kB_CIS: Attagene CIS-FACTORIAL HepG2 Assay for human Nuclear Factor Kappa B (NF-kB) (AID 2282991); conditions: HepG2 Attagene cis-factorial NF-kB reporter mRNA; actives raise or lower the signal
Outline: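 Fluorescence of labelled RT-PCR products separated by capillary electrophoresis gives reporter mRNA levels from transfected HepG2 cells exposed 24 h; values are fitted in both directions relative to DMSO.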

[10] = ATG_NRF2_ARE_CIS: Attagene CIS-FACTORIAL HepG2 Assay for human Nuclear Factor Erythroid 2 Related Factor 2 (NFR2) response to Antioxidant Response Elements (ARE) (AID 2282992); conditions: HepG2 Attagene ARE/NRF2 reporter, transcription factor activity; actives raise or lower the signal
Outline: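 Cis-factorial assay: transfected HepG2 reporter library, 24 h dosing, mRNA readout via RT-PCR/CE; DMSO-referenced bidirectional analysis.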

[11] = ATG_Oct_MLP_CIS: Attagene CIS-FACTORIAL HepG2 Assay for human Octamer-Binding Transcription Factor (Oct) (AID 2282993); conditions: HepG2 Attagene cis-factorial Oct reporter, mRNA; actives raise or lower the signal
Outline: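 HepG2, transient MRTU transfection, cis promoter elements; 24 h dosing; RT-PCR/CE fluorescence read-out of reporter mRNA; fit both directions vs DMSO.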

[12] = target: Cellular tumor antigen p53 (Homo sapiens) (UniProt P04637); experiment: ATG_p53_CIS: Attagene CIS-FACTORIAL HepG2 Assay for human p53 Transcription Factor (AID 2282994); conditions: HepG2 p53 cis-element reporter, Attagene mRNA; actives raise or lower the signal
Cellular tumor antigen p53 (Homo sapiens), sequence (P04637 whole entry, looked up): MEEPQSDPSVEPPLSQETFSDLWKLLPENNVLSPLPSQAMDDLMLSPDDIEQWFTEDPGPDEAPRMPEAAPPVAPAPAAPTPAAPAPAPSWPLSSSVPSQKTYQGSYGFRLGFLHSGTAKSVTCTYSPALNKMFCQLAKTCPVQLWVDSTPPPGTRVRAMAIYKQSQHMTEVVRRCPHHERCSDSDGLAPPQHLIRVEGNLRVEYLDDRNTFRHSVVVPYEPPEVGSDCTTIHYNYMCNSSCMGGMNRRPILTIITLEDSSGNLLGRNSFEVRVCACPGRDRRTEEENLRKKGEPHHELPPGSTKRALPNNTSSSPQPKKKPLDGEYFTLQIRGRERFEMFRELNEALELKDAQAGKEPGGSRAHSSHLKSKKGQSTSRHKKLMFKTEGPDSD
Outline: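 Using HepG2 hepatoma cells carrying cis-acting multiplexed reporters, mRNA induction is detected after a 24 h exposure. Gain- and loss-of-signal responses are fitted relative to DMSO-treated cells.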

[13] = target: Bile acid receptor (Homo sapiens) (UniProt Q96RI1); experiment: ATG_FXR_TRANS: Attagene TRANS-FACTORIAL HepG2 Assay for Farnesoid X Receptor (FXR) (AID 2282979; active means hit-call score of the fitted dose curve at least 0.9, where 1 is the maximum;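 further: hits raise reporter mRNA above DMSO so AC50 marks FXR activation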); conditions: HepG2 Attagene TRANS FXR-GAL4 reporter transcription
Bile acid receptor (Homo sapiens), sequence (Q96RI1 whole entry, looked up, the tested form may be a part): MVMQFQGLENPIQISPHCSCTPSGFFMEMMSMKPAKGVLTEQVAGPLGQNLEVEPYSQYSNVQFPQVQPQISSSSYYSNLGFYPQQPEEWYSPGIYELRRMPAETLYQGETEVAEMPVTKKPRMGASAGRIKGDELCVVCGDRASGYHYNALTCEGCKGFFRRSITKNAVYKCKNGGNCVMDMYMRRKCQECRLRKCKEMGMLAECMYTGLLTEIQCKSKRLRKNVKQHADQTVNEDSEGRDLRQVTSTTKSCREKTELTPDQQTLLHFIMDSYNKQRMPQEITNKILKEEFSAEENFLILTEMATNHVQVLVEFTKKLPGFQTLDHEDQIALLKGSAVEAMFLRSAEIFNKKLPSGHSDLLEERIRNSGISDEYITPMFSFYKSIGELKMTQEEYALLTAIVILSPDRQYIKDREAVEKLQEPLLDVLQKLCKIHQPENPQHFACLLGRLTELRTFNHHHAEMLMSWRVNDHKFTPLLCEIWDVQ
Outline: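 Read-out: fluorescent reporter transcripts quantified by capillary electrophoresis after RT-PCR of total RNA. Source cells were HepG2 transiently carrying chimeric NR-GAL4 plus GAL4-UAS reporter units, dosed 24 h. Activity fitted upward relative to DMSO baseline.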

[14] = ATG_NFI_CIS: Attagene CIS-FACTORIAL HepG2 Assay for human Nuclear Factor I (NFI) (AID 2282989); conditions: HepG2 cis-regulatory reporter, NFI response element transcription; actives raise or lower the signal
Outline: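 Cells: human liver HepG2, transiently transfected with promoter-regulated reporter transcription units. Exposure 24 h. Detection: fluorescent RT-PCR products separated by capillary electrophoresis, normalised to DMSO negative control.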

[15] = BSK_3C_TissueFactor: BioMAP Diversity Plus: 3C Assay for Tissue Factor Biomarker Activity (AID 2282997); conditions: BioMAP 3C HUVEC, tissue factor biomarker readout; actives raise or lower the signal
Outline: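 Human vascular primary cells (umbilical vein endothelium) received test chemical; Tissue Factor was determined by ELISA at 24 h, and both gain and loss of signal versus DMSO were fitted.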

[16] = BSK_3C_uPAR: BioMAP Diversity Plus: 3C Assay for Urokinase-type plasminogen activator receptor (uPAR) Biomarker Activity (AID 2282998); conditions: BioMAP 3C HUVEC, uPAR biomarker ELISA; actives raise or lower the signal
Outline: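 A multiplexed primary-cell system built on human umbilical vein endothelium was used, with chemical present for 24 h before reading. Cell-surface uPAR was detected by ELISA; signal change in either direction counted against DMSO.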

[17] = BSK_3C_VCAM1: BioMAP Diversity Plus: 3C Assay for Vascular cell adhesion molecule 1 (VCAM1) Biomarker Activity (AID 2282999); conditions: BioMAP 3C HUVEC, VCAM1 ELISA, cytokine-stimulated; actives raise or lower the signal
Outline: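 Endothelial cells from human umbilical vein are treated with test chemical. At 24 h, VCAM-1 is measured by ELISA, and responses in either direction are fitted relative to DMSO.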

[18] = target: Oxysterols receptor LXR-beta (Homo sapiens) (UniProt P55055); experiment: ATG_LXRb_TRANS: Attagene TRANS-FACTORIAL HepG2 Assay for human Liver X Receptor beta (LXRb) (AID 2282981; active means hit-call score of the fitted dose curve at least 0.9, where 1 is the maximum); conditions: HepG2 Attagene TRANS GAL4-LXRb reporter, mRNA
Oxysterols receptor LXR-beta (Homo sapiens), sequence (P55055 whole entry, looked up, the tested form may be a part): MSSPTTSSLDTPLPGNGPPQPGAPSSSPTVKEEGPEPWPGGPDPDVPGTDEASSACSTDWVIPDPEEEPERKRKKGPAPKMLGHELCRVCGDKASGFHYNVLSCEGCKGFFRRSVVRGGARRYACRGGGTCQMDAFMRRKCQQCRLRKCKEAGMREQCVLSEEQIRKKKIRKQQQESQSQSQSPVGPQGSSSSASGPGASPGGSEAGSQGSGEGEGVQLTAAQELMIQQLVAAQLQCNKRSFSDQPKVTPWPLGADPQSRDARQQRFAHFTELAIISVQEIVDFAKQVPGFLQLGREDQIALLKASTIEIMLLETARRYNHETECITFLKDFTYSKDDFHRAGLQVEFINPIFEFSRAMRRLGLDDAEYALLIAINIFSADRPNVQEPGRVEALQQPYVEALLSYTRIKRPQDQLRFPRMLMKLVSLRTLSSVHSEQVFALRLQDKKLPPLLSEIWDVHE
Outline: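 Transient transfection HepG2 (multiplexed RTUs, GAL4-UAS); NR-Gal4 chimera; 24 h exposure; RNA → RT-PCR → 6-FAM primer extension → HpaI → CE; increase vs DMSO.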

[19] = target: Hepatocyte nuclear factor 4-alpha (Homo sapiens) (UniProt P41235); experiment: ATG_HNF4a_TRANS: Attagene TRANS-FACTORIAL HepG2 Assay for human Hepatocyte Nuclear Factor 4 alpha (HNF4a) (AID 2282982; active means hit-call score of the fitted dose curve at least 0.9, where 1 is the maximum); conditions: HepG2 HNF4a transactivation reporter, mRNA readout
Outline: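 Readout is fluorescent reporter-transcript fragments resolved by capillary electrophoresis after RT-PCR from HepG2 cells dosed for 24 h. Cells carried transfected GAL4-UAS reporter constructs measuring exogenous NR-GAL4 chimera activity; DMSO served as baseline.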

[20] = target: Oxysterols receptor LXR-alpha (Homo sapiens) (UniProt Q13133); experiment: ATG_LXRa_TRANS: Attagene TRANS-FACTORIAL HepG2 Assay for human Liver X Receptor alpha (LXRa) (AID 2282980; active means hit-call score of the fitted dose curve at least 0.9, where 1 is the maximum); conditions: HepG2 Attagene TRANS reporter, LXRa transactivation
Oxysterols receptor LXR-alpha (Homo sapiens), sequence (Q13133 whole entry, looked up, the tested form may be a part): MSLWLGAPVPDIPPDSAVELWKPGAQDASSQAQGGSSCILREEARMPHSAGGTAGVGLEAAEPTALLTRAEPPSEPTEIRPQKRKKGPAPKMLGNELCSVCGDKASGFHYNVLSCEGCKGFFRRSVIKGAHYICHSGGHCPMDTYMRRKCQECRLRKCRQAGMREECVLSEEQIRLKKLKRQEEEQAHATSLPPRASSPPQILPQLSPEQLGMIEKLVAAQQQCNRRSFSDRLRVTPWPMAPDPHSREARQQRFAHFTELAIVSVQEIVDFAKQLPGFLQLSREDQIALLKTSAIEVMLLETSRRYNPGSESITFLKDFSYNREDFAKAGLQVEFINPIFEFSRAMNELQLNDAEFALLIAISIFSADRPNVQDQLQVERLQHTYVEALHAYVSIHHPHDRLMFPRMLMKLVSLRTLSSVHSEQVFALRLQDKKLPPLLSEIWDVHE
Outline: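 Read-out: reporter transcript levels by RT-PCR plus capillary electrophoresis, fluorescence intensity. Transiently transfected HepG2, exogenous NR-GAL4 chimera, GAL4-UAS reporters; 24 h compound exposure. Activity = increase over DMSO negative control.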

Measured: AC50

Cc1cccc(O)c1
not listed: [13] | [14] | [15] | [16] | [17] | [18] | [19] | [20]
inactive: all other assays above

C=C1CC/C=C(\C)CC[C@@H]2[C@@H]1CC2(C)C
active: [10] 100 µM | [15] 16.8 µM | [16] 33.9 µM | [17] 30.1 µM
not listed: [2] | [7] | [18] | [19] | [20]
inactive: all other assays above

CC(C)OB(OC(C)C)OC(C)C
not listed: [3] | [14] | [15] | [16] | [17] | [20]
inactive: all other assays above

C1COCO1
inactive: [1] | [18] | [3] | [4] | [6] | [14] | [8] | [9] | [10]

CCC(C)(C)C1CCC(=O)CC1
inactive: [1] | [18] | [3] | [6] | [7] | [14] | [8] | [9] | [10] | [11] | [12]

CCCCOCCOCCOCCO
inactive: [1] | [20] | [18] | [19] | [4] | [5] | [6] | [8] | [10] | [11] | [12]

CCOCC(C)O (configuration not stated)
inactive: [1] | [20] | [18] | [19] | [4] | [5] | [6] | [14] | [8] | [10] | [11]

CCCCCCCCCO
inactive: [1] | [2] | [13] | [18] | [4] | [6] | [8] | [11] | [12]

CN(C)c1ccc(C=O)cc1
not listed: [5] | [6] | [15] | [16] | [17] | [20]
inactive: all other assays above

Brc1cc(Br)cc(Br)c1
not listed: [9] | [15] | [16] | [17] | [20]
inactive: all other assays above

CCCCC(CC)COCCO (configuration not stated)
not listed: [5] | [6] | [13] | [15] | [16] | [17] | [18] | [19]
inactive: all other assays above

Cc1cc(O)c2c(c1)C(=O)c1cc(O)cc(O)c1C2=O
active: [9] 17.4 µM | [10] 4.77 µM | [11] 8.59 µM
inactive: [1] | [20] | [18] | [19] | [3] | [5] | [7] | [8] | [12]

Cc1cc(N)n(-c2ccccc2)n1
not listed: [2] | [4] | [13] | [15] | [16] | [17] | [18] | [19]
inactive: all other assays above

O=C(O)c1ccc(C(=O)O)c(C(=O)O)c1
inactive: [1] | [2] | [20] | [3] | [4] | [5] | [7] | [8] | [9] | [10] | [11]

CC(=O)c1ccc2ccccc2c1
inactive: [2] | [13] | [5] | [6] | [7] | [14] | [8] | [10] | [11] | [12]

O=C1OC2(c3ccc(O)cc3Oc3cc(O)ccc32)c2ccccc21
not listed: [1] | [4] | [5] | [9] | [12] | [18]
inactive: all other assays above

C=C(C)C(N)=O
not listed: [2] | [4] | [5] | [13] | [18] | [20]
inactive: all other assays above

CC(=O)CC(=O)N(C)C
not listed: [1] | [9] | [14] | [15] | [16] | [17] | [20]
inactive: all other assays above

O=S(=O)(O)c1cc(S(=O)(=O)O)c2c(N=Nc3ccccc3)c(O)ccc2c1
not listed: [1] | [4] | [5] | [15] | [16] | [17] | [19]
inactive: all other assays above

CN(C)CCC=C1c2ccccc2CCc2ccccc21
active: [10] 33.4 µM | [11] 24.6 µM | [12] 23.1 µM
inactive: [2] | [13] | [20] | [4] | [7] | [14] | [8]

CC(C)Cc1ccc(C(C)C(=O)O)cc1 (configuration not stated)
not listed: [2] | [3] | [13] | [18] | [20]
inactive: all other assays above
